From PubChem BioAssay AID1159580 (chemical genetic matrix, 2015)
Among all 5,500 compounds or so, about 2,000 (36%) were called active. Not shown: some 18% with an inconclusive outcome. Cut-off read from the data, not from the text of the source: active = normalized growth mostly below about 0.91 (no sharp cut-off); inconclusive = no clear call, values can overlap the other calls; inactive = mostly above about 0.92. Some of the results follow.

Assay: chemical genetic growth profiling, strain panel (AID 1159580);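 note: tested at 20 µM; growth read once vehicle control cultures reached saturation at 30 °C; 1 = growth at the plate median or of vehicle wells; lower values mean less growth of the strain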
Settings: growth OD

Measured: normalized growth

C=CCC1(C(C)CCC)C(=O)N=C(S)NC1=O (configuration not stated)
inactive: S. cerevisiae deletion strains, locus YJR075W, strain HOC1, active compounds read low 1.04 | S. cerevisiae deletion strains, locus YKL009W, strain mrt4, active compounds read low 0.963 | S. cerevisiae deletion strains, locus YKL068W, active compounds read low 0.969 | S. cerevisiae deletion strains, locus YKL085W, strain MDH1 (second series), active compounds read low 0.983 | S. cerevisiae deletion strains, locus YKL085W, strain MDH1, active compounds read low 0.983 | S. cerevisiae deletion strains, locus YKL160W, strain elf1, active compounds read low 0.972 | S. cerevisiae deletion strains, locus YKL190W, strain CNB1, active compounds read low 0.992 | S. cerevisiae deletion strains, locus YKR001C, strain vps1, active compounds read low 0.993 | S. cerevisiae deletion strains, locus YKR026C, strain gcn3, active compounds read low 0.925 | S. cerevisiae deletion strains, locus YKR091W, strain srl3, active compounds read low 0.978 | S. cerevisiae deletion strains, locus YLL001W, strain dnm1, active compounds read low 0.942 | S. cerevisiae deletion strains, locus YLL026W, active compounds read low 0.994 | S. cerevisiae deletion strains, locus YLL041C, strain sdh2, active compounds read low 0.974 | S. cerevisiae deletion strains, locus YLR027C, strain aat2, active compounds read low 0.979 | S. cerevisiae deletion strains, locus YLR039C, strain RIC1, active compounds read low 0.891 | S. cerevisiae deletion strains, locus YLR058C, strain SHM2, active compounds read low 0.988 | S. cerevisiae deletion strains, locus YLR102C, strain apc9, active compounds read low 0.966 | S. cerevisiae deletion strains, locus YLR113W, strain HOG1, active compounds read low 0.977 | S. cerevisiae deletion strains, locus YLR221C, strain rsa3, active compounds read low 1 | S. cerevisiae deletion strains, locus YLR258W, strain gsy2, active compounds read low 0.967 | S. cerevisiae deletion strains, locus YLR262C, strain YPT6 (second series), active compounds read low 0.905 | S. cerevisiae deletion strains, locus YLR262C, strain YPT6, active compounds read low 0.853 | S. cerevisiae deletion strains, locus YLR268W, strain sec22, active compounds read low 0.992 | S. cerevisiae deletion strains, locus YLR320W, strain mms22, active compounds read low 1.01 | S. cerevisiae deletion strains, locus YLR330W, strain CHS5, active compounds read low 0.979 | S. cerevisiae deletion strains, locus YLR342W, strain FKS1 (second series), active compounds read low 0.916 | S. cerevisiae deletion strains, locus YLR342W, strain FKS1, active compounds read low 0.978 | S. cerevisiae deletion strains, locus YLR357W, strain rsc2, active compounds read low 0.978 | S. cerevisiae deletion strains, locus YLR370C, strain arc18, active compounds read low 0.99 | S. cerevisiae deletion strains, locus YLR371W, strain rom2, active compounds read low 0.957 | S. cerevisiae deletion strains, locus YLR384C, strain iki3, active compounds read low 0.944 | S. cerevisiae deletion strains, locus YLR418C, strain cdc73, active compounds read low 1.04 | S. cerevisiae deletion strains, locus YML016C, strain PPZ1, active compounds read low 0.994 | S. cerevisiae deletion strains, locus YML032C, strain rad52, active compounds read low 0.957 | S. cerevisiae deletion strains, locus YML120C, strain ndi1, active compounds read low 0.988 | S. cerevisiae deletion strains, locus YML124C, strain tub3, active compounds read low 0.981 | S. cerevisiae deletion strains, locus YMR058W, strain fet3, active compounds read low 0.977 | S. cerevisiae deletion strains, locus YMR078C, strain ctf18, active compounds read low 0.972 | S. cerevisiae deletion strains, locus YMR125W, strain sto1, active compounds read low 0.923 | S. cerevisiae deletion strains, locus YMR129W, active compounds read low 0.978 | S. cerevisiae deletion strains, locus YMR205C, strain PFK2, active compounds read low 0.965 | S. cerevisiae deletion strains, locus YMR223W, strain ubp8, active compounds read low 0.979 | S. cerevisiae deletion strains, locus YMR231W, strain pep5, active compounds read low 0.963 | S. cerevisiae deletion strains, locus YMR263W, strain SAP30, active compounds read low 1.01 | S. cerevisiae deletion strains, locus YMR307W, strain GAS1, active compounds read low 1.02 | S. cerevisiae deletion strains, locus YNL067W, strain RPL9B, active compounds read low 1.02 | S. cerevisiae deletion strains, locus YNL071W, strain lat1, active compounds read low 1 | S. cerevisiae deletion strains, locus YNL128W, strain TEP1, active compounds read low 1.01 | S. cerevisiae deletion strains, locus YNL153C, strain GIM3, active compounds read low 1.03 | S. cerevisiae deletion strains, locus YNL183C, strain NPR1, active compounds read low 0.929 | S. cerevisiae deletion strains, locus YNL209W, strain ssb2, active compounds read low 0.976 | S. cerevisiae deletion strains, locus YNL233W, strain BNI4, active compounds read low 1.03 | S. cerevisiae deletion strains, locus YNL248C, strain rpa49, active compounds read low 0.914 | S. cerevisiae deletion strains, locus YNL250W, strain rad50, active compounds read low 0.963 | S. cerevisiae deletion strains, locus YNL271C, strain bni1, active compounds read low 0.98 | S. cerevisiae deletion strains, locus YNL298W, strain CLA4, active compounds read low 0.978 | S. cerevisiae deletion strains, locus YNL307C, strain MCK1, active compounds read low 0.961 | S. cerevisiae deletion strains, locus YNL322C, strain KRE1 (second series), active compounds read low 0.969 | S. cerevisiae deletion strains, locus YNL322C, strain KRE1, active compounds read low 0.989 | S. cerevisiae deletion strains, locus YNR049C, strain mso1, active compounds read low 0.97 | S. cerevisiae deletion strains, locus YNR052C, strain pop2, active compounds read low 0.995 | S. cerevisiae deletion strains, locus YOL006C, strain TOP1, active compounds read low 1.06 | S. cerevisiae deletion strains, locus YOL012C, strain htz1 1.08 | S. cerevisiae deletion strains, locus YOL147C, strain pex11, active compounds read low 0.99 | S. cerevisiae deletion strains, locus YOR001W, strain rrp6, active compounds read low 0.952 | S. cerevisiae deletion strains, locus YOR061W, strain CKA2, active compounds read low 0.99 | S. cerevisiae deletion strains, locus YOR069W, strain VPS5, active compounds read low 0.974 | S. cerevisiae deletion strains, locus YOR070C, strain gyp1, active compounds read low 0.991 | S. cerevisiae deletion strains, locus YOR080W, strain dia2, active compounds read low 0.959 | S. cerevisiae deletion strains, locus YOR083W, strain WHI5, active compounds read low 0.976 | S. cerevisiae deletion strains, locus YOR106W, strain vam3, active compounds read low 0.941 | S. cerevisiae deletion strains, locus YOR136W, strain idh2, active compounds read low 0.993 | S. cerevisiae deletion strains, locus YOR144C, strain elg1, active compounds read low 0.991 | S. cerevisiae deletion strains, locus YOR184W, strain ser1, active compounds read low 0.949 | S. cerevisiae deletion strains, locus YOR231W, strain MKK1, active compounds read low 0.984 | S. cerevisiae deletion strains, locus YOR265W, strain rbl2, active compounds read low 0.976 | S. cerevisiae deletion strains, locus YOR270C, strain vph1, active compounds read low 0.912 | S. cerevisiae deletion strains, locus YOR290C, strain snf2, active compounds read low 0.996 | S. cerevisiae deletion strains, locus YOR316C, strain cot1, active compounds read low 0.981 | S. cerevisiae deletion strains, locus YPL051W, strain arl3, active compounds read low 0.979 | S. cerevisiae deletion strains, locus YPL055C, strain LGE1, active compounds read low 1.02 | S. cerevisiae deletion strains, locus YPL078C, strain atp4, active compounds read low 0.937 | S. cerevisiae deletion strains, locus YPL106C, strain sse1, active compounds read low 0.988 | S. cerevisiae deletion strains, locus YPL240C, strain hsp82, active compounds read low 0.97 | S. cerevisiae deletion strains, locus YPL241C, strain CIN2, active compounds read low 0.99 | S. cerevisiae deletion strains, locus YPL256C, strain CLN2, active compounds read low 0.996 | S. cerevisiae deletion strains, locus YPR119W, strain clb2, active compounds read low 0.99 | S. cerevisiae deletion strains, locus YPR141C, strain kar3, active compounds read low 0.977 | S. cerevisiae deletion strains, locus YPR163C, strain tif3, active compounds read low 0.985 | S. cerevisiae deletion strains, locus YPR167C, strain met16, active compounds read low 0.981 | S. cerevisiae deletion strains, strain wtn01, active compounds read low 0.98 | S. cerevisiae strains, strain wild type, active compounds read low 0.986
